The source made the active and inactive calls. The calls were made as follows: active = hit-call score of the fitted dose curve at least 0.9, where 1 is the maximum; inactive = score below 0.9.
Legend:
[1] = read-out: Vascular cell adhesion molecule 1 (VCAM1), VCAM1 (gene 7412); assay: BSK_4H_VCAM1: BioMAP Diversity Plus: 4H Assay for Vascular cell adhesion molecule 1 (VCAM1) Biomarker Activity (AID 2283033); settings: primary human endothelial cells (HUVEC); actives raise or lower the signal;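 also: cell-surface VCAM-1 protein measured by ELISA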
Method in brief: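 ELISA read-out of VCAM-1 on human umbilical vein endothelium 24 hours after chemical dosing; gain or loss of signal was fitted relative to DMSO, with sulforhodamine B staining of parallel cultures flagging overt cytotoxicity.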

[2] = read-out: Interferon-gamma inducible Protein 10 (IP10), CXCL10 (gene 3627); assay: BSK_BE3C_IP10: BioMAP Diversity Plus: BE3C Assay for Interferon-gamma inducible Protein 10 (IP10) Biomarker Activity (AID 2283034); settings: primary human bronchial epithelial cells; actives raise or lower the signal
Method in brief: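 Chemical is dosed onto human lung bronchial epithelial primary cells, cultures are incubated 24 h, and IP-10 is then quantified by ELISA. Gain or loss of signal is fitted in both directions relative to DMSO.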

[3] = read-out: Monokine induced gamma interferon (MIG), CXCL9 (gene 4283); assay: BSK_BE3C_MIG: BioMAP Diversity Plus: BE3C Assay for Monokine induced gamma interferon (MIG) Biomarker Activity (AID 2283035); settings: primary human bronchial epithelial cells; actives raise or lower the signal;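 also: MIG protein measured by ELISA in BE3C cultures after 24 h of dosing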
Method in brief: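 MIG level was determined by ELISA after 24 h chemical treatment of primary human bronchial epithelial cells. Values were fitted bidirectionally with DMSO as the negative control and activity baseline.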

[4] = read-out: Transforming growth factor beta 1 (TGFb1), TGFB1 (gene 7040); assay: BSK_BE3C_TGFb1: BioMAP Diversity Plus: BE3C Assay for Transforming growth factor beta 1 (TGFb1) Biomarker Activity (AID 2283036;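 also: TGF-b1 protein level measured by ELISA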); settings: primary human bronchial epithelial cells; actives raise or lower the signal
Method in brief: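 Primary human lung bronchial epithelial cells; compound exposure 24 h; TGF-b1 by ELISA; bidirectional fit, DMSO baseline. Parallel SRB total-protein staining for cytotoxicity.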

[5] = read-out: Plasminogen activator inhibitor-1 (PAI1), SERPINE1 (gene 5054); assay: BSK_BE3C_PAI1: BioMAP Diversity Plus: BE3C Assay for Plasminogen activator inhibitor-1 (PAI1) Biomarker Activity (AID 2283037); settings: primary human bronchial epithelial cells; actives raise or lower the signal
Method in brief: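 Primary human lung bronchial epithelial cells; chemical dosing; 24 h; PAI-1 measured by ELISA; bidirectional fit referenced to DMSO as negative control.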

[6] = read-out: urokinase plasminogen activator (uPA), PLAU (gene 5328); assay: BSK_BE3C_uPA: BioMAP Diversity Plus: BE3C Assay for urokinase plasminogen activator (uPA) Biomarker Activity (AID 2283038); settings: primary human bronchial epithelial cells; actives raise or lower the signal;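 also: uPA protein level quantified by ELISA in cell cultures; uPA read one day after compound addition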
Method in brief: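 Measured by ELISA: uPA from human primary bronchial epithelial cells 24 h after chemical treatment. Values derive from bidirectional curve fitting with DMSO serving as negative control. Total protein by SRB staining in parallel wells flagged overt cytotoxicity.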

[7] = read-out: Urokinase-type plasminogen activator receptor (uPAR), PLAUR (gene 5329); assay: BSK_BE3C_uPAR: BioMAP Diversity Plus: BE3C Assay for Urokinase-type plasminogen activator receptor (uPAR) Biomarker Activity (AID 2283039); settings: primary human bronchial epithelial cells; actives raise or lower the signal;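 also: uPAR protein level measured by ELISA on the cells; cells exposed to compound for one day before measurement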
Method in brief: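 Human bronchial epithelial primary cells; chemical exposure 24 h; uPAR by ELISA; bidirectional fit vs DMSO control.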

[8] = read-out: Interleukin-6 (IL6), IL6 (gene 3569); assay: BSK_CASM3C_IL6: BioMAP Diversity Plus: CASM3C Assay for Interleukin-6 (IL6) Biomarker Activity for (AID 2283040); settings: primary human coronary artery smooth muscle cells; actives raise or lower the signal
[9] = read-out: Tissue plasminogen activator (tPA), PLAT (gene 5327); assay: BSK_BE3C_tPA: BioMAP Diversity Plus: BE3C Assay for Tissue plasminogen activator (tPA) Biomarker Activity (AID 2283041); settings: primary human bronchial epithelial cells; actives raise or lower the signal;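 also: tPA level quantified by ELISA one day after compound addition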
Method in brief: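 Primary human lung bronchial epithelial cultures receive test chemical; after 24 h, tPA is quantified by ELISA, and gain or loss of signal is fitted bidirectionally relative to DMSO baseline.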

[10] = read-out: Interleukin-8 (IL8), CXCL8 (gene 3576); assay: BSK_CASM3C_IL8: BioMAP Diversity Plus: CASM3C Assay for Interleukin-8 (IL8) Biomarker Activity (AID 2283042); settings: primary human coronary artery smooth muscle cells; actives raise or lower the signal;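 also: IL-8 protein level quantified by ELISA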
[11] = read-out: Human Leukocyte Antigen - DR isotype (HLADR), HLA-DRA (gene 3122); assay: BSK_CASM3C_HLADR: BioMAP Diversity Plus: CASM3C Assay for Human Leukocyte Antigen - DR isotype (HLADR) Biomarker Activity (AID 2283043); settings: primary human coronary artery smooth muscle cells; actives raise or lower the signal;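 also: cell-surface HLA-DR protein level quantified by ELISA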
[12] = read-out: Macrophage colony-stimulating factor (MCSF), CSF1 (gene 1435); assay: BSK_CASM3C_MCSF: BioMAP Diversity Plus: CASM3C Assay for Macrophage colony-stimulating factor (MCSF) Biomarker Activity (AID 2283044); settings: primary human coronary artery smooth muscle cells; actives raise or lower the signal;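 also: M-CSF protein amount quantified by ELISA after 24 h exposure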
[13] = read-out: Low-density lipoprotein receptor (LDLR), LDLR (gene 3949); assay: BSK_CASM3C_LDLR: BioMAP Diversity Plus: CASM3C Assay for Low-density lipoprotein receptor (LDLR) Biomarker Activity (AID 2283045); settings: primary human coronary artery smooth muscle cells; actives raise or lower the signal;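 also: LDLR protein level on the cell surface quantified by ELISA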
[14] = read-out: Monocyte Chemoattractant Protein-1 (MCP1), CCL2 (gene 6347); assay: BSK_CASM3C_MCP1: BioMAP Diversity Plus: CASM3C Assay for Monocyte Chemoattractant Protein-1 (MCP1) Biomarker Activity (AID 2283046); settings: primary human coronary artery smooth muscle cells; actives raise or lower the signal;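 also: MCP-1 level quantified by ELISA 24 h after dosing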
[15] = BSK_CASM3C_Proliferation: Cell Proliferation Assessment in the BioMAP Diversity Plus: CASM3C Assay (AID 2283047); settings: primary human coronary artery smooth muscle cells;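 also: sulforhodamine B total protein stain as relative cell number at 560 nm; sub-confluent cells exposed 48 h before staining; fitted both ways against DMSO so gain or loss of cell number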
[16] = read-out: Monokine induced gamma interferon (MIG), CXCL9 (gene 4283); assay: BSK_CASM3C_MIG: BioMAP Diversity Plus: CASM3C Assay for Monokine induced gamma interferon (MIG) Biomarker Activity (AID 2283048); settings: primary human coronary artery smooth muscle cells; actives raise or lower the signal;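 also: MIG protein level measured by ELISA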
[17] = read-out: serum amyloid A (SAA), SAA1 (gene 6288); assay: BSK_CASM3C_SAA: BioMAP Diversity Plus: CASM3C Assay for serum amyloid A (SAA) Biomarker Activity (AID 2283049); settings: primary human coronary artery smooth muscle cells; actives raise or lower the signal;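 also: SAA protein level quantified by ELISA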
[18] = BSK_CASM3C_SRB: Viability Assessment in the BioMAP Diversity Plus: CASM3C Assay (AID 2283050); settings: primary human coronary artery smooth muscle cells;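 also: total protein by SRB staining as cytotoxicity measure in parallel cultures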
[19] = read-out: Thrombomodulin, THBD (gene 7056); assay: BSK_CASM3C_Thrombomodulin: BioMAP Diversity Plus: CASM3C Assay for Thrombomodulin Biomarker Activity (AID 2283051); settings: primary human coronary artery smooth muscle cells; actives raise or lower the signal;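 also: thrombomodulin protein level measured by ELISA 24 h after dosing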
[20] = read-out: Tissue Factor, F3 (gene 2152); assay: BSK_CASM3C_TissueFactor: BioMAP Diversity Plus: CASM3C Assay for Tissue Factor Biomarker Activity (AID 2283052); settings: primary human coronary artery smooth muscle cells; actives raise or lower the signal;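 also: cell surface tissue factor protein level read by ELISA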

## C#C[C@]1(O)CC[C@H]2[C@@H]3CCC4=CC(=O)CC[C@@H]4[C@H]3CC[C@@]21CC
[1]
  outcome: inactive
[2]
  outcome: inactive
[3]
  outcome: inactive
[4]
  outcome: inactive
[5]
  outcome: inactive
[6]
  outcome: inactive
[7]
  outcome: inactive
[8]
  outcome: inactive
[9]
  outcome: inactive
[10]
  outcome: inactive
[11]
  outcome: inactive
[12]
  outcome: inactive
[13]
  outcome: inactive
[14]
  outcome: inactive
[15]
  outcome: inactive
[16]
  outcome: inactive
[17]
  AC50: 6.06 µM (active)
[18]
  outcome: inactive
[19]
  outcome: inactive
[20]
  outcome: inactive

## COc1nc(C)nc(NC(=O)NS(=O)(=O)c2ccccc2OCCCl)n1
[1]
  outcome: inactive
[2]
  outcome: inactive
[3]
  outcome: inactive
[4]
  outcome: inactive
[5]
  outcome: inactive
[6]
  outcome: inactive
[7]
  outcome: inactive
[8]
  outcome: inactive
[9]
  outcome: inactive
[10]
  outcome: inactive
[11]
  outcome: inactive
[12]
  outcome: inactive
[13]
  outcome: inactive
[14]
  AC50: 0.441 µM (active)
[15]
  outcome: inactive
[16]
  outcome: inactive
[17]
  outcome: inactive
[18]
  outcome: inactive
[19]
  outcome: inactive
[20]
  outcome: inactive

## CCOC(=O)C(C)Oc1ccc(Oc2cnc3cc(Cl)ccc3n2)cc1 (centres undefined)
[1]
  outcome: inactive
[2]
  outcome: inactive
[3]
  outcome: inactive
[5]
  outcome: inactive
[6]
  outcome: inactive
[7]
  outcome: inactive
[8]
  outcome: inactive
[9]
  outcome: inactive
[10]
  outcome: inactive
[11]
  outcome: inactive
[12]
  outcome: inactive
[13]
  outcome: inactive
[14]
  outcome: inactive
[15]
  outcome: inactive
[16]
  outcome: inactive
[17]
  outcome: inactive
[18]
  outcome: inactive
[19]
  outcome: inactive
[20]
  outcome: inactive

## CSC(=O)c1cccc2nnsc12
[1]
  outcome: inactive
[2]
  outcome: inactive
[3]
  outcome: inactive
[4]
  outcome: inactive
[5]
  outcome: inactive
[6]
  outcome: inactive
[7]
  outcome: inactive
[8]
  outcome: inactive
[9]
  outcome: inactive
[10]
  outcome: inactive
[11]
  outcome: inactive
[12]
  outcome: inactive
[13]
  outcome: inactive
[14]
  outcome: inactive
[15]
  outcome: inactive
[16]
  outcome: inactive
[17]
  outcome: inactive
[18]
  outcome: inactive
[19]
  AC50: 20 µM (active)
[20]
  outcome: inactive

## CCCCCOC(=O)COc1cc(N2C(=O)C3=C(CCCC3)C2=O)c(F)cc1Cl
[1]
  outcome: inactive
[2]
  outcome: inactive
[3]
  outcome: inactive
[4]
  outcome: inactive
[5]
  outcome: inactive
[6]
  outcome: inactive
[7]
  outcome: inactive
[8]
  outcome: inactive
[9]
  outcome: inactive
[10]
  outcome: inactive
[11]
  outcome: inactive
[12]
  AC50: 14.4 µM (active)
[13]
  outcome: inactive
[14]
  outcome: inactive
[15]
  AC50: 12.6 µM (active)
[16]
  AC50: 25.5 µM (active)
[17]
  outcome: inactive
[18]
  outcome: inactive
[19]
  outcome: inactive
[20]
  outcome: inactive

Source: PubChem BioAssay (EPA / NIEHS)
